Data on 62 compounds can be found in the antibiotic and cytotoxicity screens of Wong et al. (2023).

Each structure is given as a SMILES string. The whole screen tested about 39,000 compounds, of which about 500 (1.3%) were called active. Many of the other results were omitted from the sample, so actives are more common in it than they were.

The assay has as its system S. aureus RN4220. The assay is described as follows: growth inhibition call (relative growth <= 0.2). Particulars: 50 µM.
Take `C[C@H]1CN([C@@H](C)CO)C(=O)c2cccc(NC(=O)Nc3ccc(C(F)(F)F)cc3)c2O[C@@H]1CN(C)C(=O)Nc1ccc(F)cc1`: the growth inhibition call is “inactive”.
Take `CCOc1ccc(Nc2c3ccccc3nc3ccccc23)cc1`: the growth inhibition call is “inactive”.
In the case of `CO[C@@H]1CN(C)C(=O)c2ccc(NC(=O)Nc3ccccc3F)cc2OC[C@@H](C)N(Cc2ccccc2C(=O)O)C[C@H]1C`, the growth inhibition call is “inactive”.
For `COc1ccc(-n2nc(CCC(=O)N(C)O)cc2-c2ccc(Cl)cc2)cc1` the value was “inactive”; for `COc1cc(CN2CCC(C(=O)N[C@@H](c3ccc(-c4ccccc4)cc3)c3cnccn3)CC2)cc(OC)c1`, “inactive”; for `O=C(C[C@@H]1CC[C@@H]2[C@H](COC[C@@H](O)CN2C(=O)Nc2ccc(C(F)(F)F)cc2)O1)NCCc1ccncc1`, “active”.
For `O=C(C[C@@H]1CC[C@@H]2[C@H](COC[C@H](O)CN2S(=O)(=O)c2ccc(Cl)cc2)O1)NCC1CCCCC1` the value was “inactive”.
As to `Cc1cc(C(=O)Nc2cccc3c2O[C@H](CN(C)C(=O)Nc2ccccc2)[C@@H](C)CN([C@H](C)CO)C3=O)n(C)n1`, the growth inhibition call was “inactive”.
Consider `Cc1nn(C)cc1NC(=O)C[C@H]1CC[C@@H]2[C@H](COc3ccc(NC(=O)C4CCOCC4)cc3C(=O)N2C)O1`, for which the growth inhibition call was “inactive”.
The entry for `O=C(C[C@@H]1CC[C@@H]2[C@H](COC[C@@H](O)CN2C(=O)Nc2ccc(Cl)c(Cl)c2)O1)NCc1ccc(Cl)c(Cl)c1` is “inactive”.
Regarding `CCC(=C/[C@H](C)C/C=C/C(C)=C/[C@@H](C)C(=O)[C@@H](C)[C@H](O)[C@@H](C)C/C(C)=C/C(=O)O)/C=C/[C@@H]1OC(=O)C=C[C@@H]1C`, the growth inhibition call was “active”.
The entry for `CNC1C(OC2OC(CO)C(N)C(O)C2O)OC2CC(N)C(OC3C(N)CC(N)C(O)C3O)OC2C1O.O=S(=O)(O)O` (configuration not stated) is “active”; for `O=C(C[C@@H]1CC[C@H](NC(=O)Cc2ccccn2)[C@H](CO)O1)NCCCN1CCOCC1` it is “inactive”.
The entry for `Clc1ccc(COC(Cn2ccnc2)c2ccc(Cl)cc2Cl)c(Cl)c1.O=[N+]([O-])O` (configuration not stated) is “inactive”; for `C[C@H]1CN([C@@H](C)CO)C(=O)c2cc(C3=CCCC3)cnc2O[C@H]1CN(C)C(=O)Nc1ccc(C(F)(F)F)cc1` it is “inactive”; for `COc1cccnc1N` it is “inactive”.
Consider `COc1ccc([Si](C)(C)[C@H]2[C@H](CC(=O)N3CCC[C@H]3CO)O[C@@]3(C(=O)N(Cc4ccc(N5CCCCC5=O)cc4)c4ccccc43)[C@@H]2C)cc1`, for which the growth inhibition call was “inactive”.
The entry for `C[C@H]1CN([C@@H](C)CO)C(=O)c2cccc(NS(C)(=O)=O)c2O[C@@H]1CN(C)C(=O)Nc1ccc(C(F)(F)F)cc1` is “inactive”; for `C[C@@H]1CN([C@H](C)CO)C(=O)c2cccc(NS(C)(=O)=O)c2O[C@@H]1CN(C)C(=O)Nc1ccc(C(F)(F)F)cc1` it is “active”.
With `C[C@H](CO)N1C[C@H](C)[C@H](CN(C)S(=O)(=O)c2ccccc2)OCCCC[C@H](C)Oc2ccc(NS(=O)(=O)c3cn(C)cn3)cc2C1=O`, the growth inhibition call is “inactive”.
For `CO[C@@H]1CN(C)C(=O)c2ccc(NC(=O)C3CC3)cc2OC[C@H](C)N(C(=O)CN2CCOCC2)C[C@H]1C` the value was “inactive”.
For `O=C1O[C@@H](c2ccccc2)[C@@H](c2ccccc2)N2[C@@H](c3ccc(O)cc3)[C@]3(C(=O)Nc4ccc(C#CC5=CCCCC5)cc43)[C@@H](C(=O)O)[C@H]12` the value was “active”; for `C=CCOC(=O)O[C@H]1[C@@H](OC)O[C@H](COC(=O)NCCCCCC(=O)NO)[C@@H](OC(=O)[C@H](CC=C)Cc2cccc(Br)c2)[C@@H]1OC(=O)[C@H](CC=C)Cc1ccccc1`, “inactive”.
Consider `Cc1nnc(SCC2=C(C(=O)O)N3C(=O)[C@@H](N)[C@H]3SC2)s1`, for which the growth inhibition call was “inactive”.
For `O=C(C[C@H]1CC[C@H]2[C@@H](COC[C@@H](O)CN2C(=O)Nc2ccc(Cl)c(Cl)c2)O1)NCc1ccncc1` the value was “inactive”; for `Cc1ccc(S(=O)(=O)N(C)C[C@@H]2Oc3ccc(NC(=O)Nc4cccc5ccccc45)cc3C(=O)N([C@@H](C)CO)C[C@H]2C)cc1`, “inactive”; for `COc1cc(Cc2cnc(N)nc2N)cc(OC)c1OC`, “active”.
For `C[C@@H]1CN([C@@H](C)CO)C(=O)c2cc(NS(=O)(=O)c3cn(C)cn3)ccc2O[C@@H](C)CCCCO[C@@H]1CN(C)S(=O)(=O)c1cccs1` the value was “inactive”; for `C[C@H]1CN([C@@H](C)CO)S(=O)(=O)c2ccc(C#CC3(O)CCCC3)cc2O[C@H]1CN(C)C(=O)Cc1ccccc1`, “inactive”.
For `NC[C@H]1O[C@H](O[C@H]2[C@H](O[C@@H]3O[C@H](CO)[C@@H](O)[C@H]3O)[C@@H](O)[C@H](N)C[C@@H]2N)[C@H](N)[C@@H](O)[C@@H]1O` the value was “inactive”; for `CCn1cc(C(=O)O)c(=O)c2cc(F)c(N3CCNC(C)C3)c(F)c21.Cl` (configuration not stated), “active”.
On to `COc1cccc(-c2cnc3c(c2)C(=O)N([C@H](C)CO)C[C@H](C)[C@H](CN(C)S(=O)(=O)c2cn(C)cn2)O3)c1`, for which the growth inhibition call is “inactive”.
Consider `Oc1ccc(C=Cc2cc(O)cc(O)c2)cc1`, for which the growth inhibition call is “inactive”.
The entry for `Cc1ccccc1[C@@H](c1ncccc1C)N(C)C(=O)C1CCN(CCOc2ccc(Cl)cc2Cl)CC1` is “active”; for `O=C(C[C@H]1CC[C@@H](NC(=O)CN2CCOCC2)[C@H](CO)O1)NCCc1ccccc1` it is “inactive”.
The entry for `S=c1ccss1` is “active”; for `Cc1cc(CN)cc(C)c1NC(=O)c1ccc(-c2cc(Cl)ccc2Cl)o1` it is “active”; for `C[C@H](CO)N1C[C@H](C)[C@@H](CN(C)Cc2ccc(C(F)(F)F)cc2)OCCCC[C@H](C)Oc2ccc(NS(=O)(=O)c3cn(C)cn3)cc2C1=O` it is “inactive”.
In the case of `COc1ccc(CNC(=O)C[C@@H]2C[C@H]3c4cc(NC(=O)NC5CCCC5)ccc4O[C@H]3[C@@H](CO)O2)cc1`, the growth inhibition call was “inactive”.
For `N=C(N)c1ccc(C(N)=O)cc1` the value was “inactive”.
For `O=C1CCNc2cc3ccccc3cc21` the value was “active”; for `COC(=O)[C@@H]1N2C(=O)[C@@H](N3CC4=C[C@@H](C5CC5)n5c(=O)n(C)c(=O)n5[C@@H]4[C@@H]3[C@@H](O)Cc3ccccc3)[C@H]2SC1(C)C`, “inactive”; for `CC(=O)Oc1cccc(C)c1` [meta-CRESYL ACETATE], “inactive”.
With `Cn1cnc(S(=O)(=O)N[C@H]2C=C[C@@H](CC(=O)NCC3CC3)O[C@H]2CO)c1`, the growth inhibition call was “inactive”.
The entry for `CO[C@H]1CN(C)C(=O)c2cc(NS(=O)(=O)CC(F)(F)F)ccc2OC[C@@H](C)N(C(=O)NC(C)C)C[C@H]1C` is “inactive”.
For `C[C@@H]1CN([C@H](C)CO)C(=O)c2cccc(NS(=O)(=O)c3ccc(F)cc3)c2O[C@H]1CN(C)S(=O)(=O)c1cccs1` the value was “inactive”.
The entry for `COc1ccc(C#Cc2ccc3c(c2)O[C@H](CN(C)C(=O)c2ccccn2)[C@H](C)CN([C@@H](C)CO)S3(=O)=O)cc1` is “inactive”; for `O=C1O[C@@H](c2ccccc2)[C@@H](c2ccccc2)N2[C@@H](c3ccccc3OCCO)[C@]3(C(=O)Nc4ccc(C#CC5=CCCCC5)cc43)[C@@H](C(=O)O)[C@H]12` it is “inactive”.
Turning to `CCO[C@@H]1OC(C(=O)N2CCOCC2)=C[C@H](c2ccccc2)[C@H]1CCCOC(=O)NCCCCCC(=O)NO`, the growth inhibition call was “inactive”.
In the case of `O=C1NC2=C(C(=O)OC2)[C@H](c2ccccc2)N1`, the growth inhibition call is “inactive”.
For `COCCNC(=O)c1cn(C)nc1OC` the value was “inactive”.
For `C[C@@H]1CN([C@@H](C)CO)C(=O)c2cc(NS(=O)(=O)c3ccc(Cl)cc3)ccc2O[C@@H]1CN(C)Cc1ccc(C(=O)Nc2ccccc2N)cc1` the value was “inactive”; for `CCCNC(=O)N1C[C@H](O)COC[C@H]2O[C@@H](CC(=O)N3CCOCC3)CC[C@@H]21`, “inactive”; for `CC[C@H](C)[C@H]1O[C@]2(C=C[C@@H]1C)C[C@@H]1C[C@@H](C/C=C(\C)[C@@H](O[C@H]3C[C@H](OC)[C@@H](O[C@H]4C[C@H](OC)[C@@H](NC(C)=O)[C@H](C)O4)[C@H](C)O3)[C@@H](C)/C=C/C=C3\CO[C@@H]4[C@H](O)C(C)=C[C@@H](C(=O)O1)[C@]34O)O2`, “inactive”.
As to `O=C(NO)c1cn(CC(=O)N2CCC3(CC2)C(=O)NCN3c2ccccc2)nn1`, the growth inhibition call is “inactive”.
The entry for `CN(C)CCC=C1c2ccccc2COc2ccc(CC(=O)O)cc21.Cl` is “active”; for `C[C@H](CO)N1C[C@H](C)[C@H](CN(C)Cc2ccc(-c3ccccc3)cc2)Oc2c(NC(=O)NC3CCCCC3)cccc2C1=O` it is “inactive”.
The entry for `C[C@@H]1CN([C@@H](C)CO)S(=O)(=O)c2ccc(C#Cc3ccc(F)cc3)cc2O[C@H]1CN(C)C(=O)CN(C)C` is “inactive”; for `Cc1noc(C)c1NC(=O)N(C)C[C@H]1Oc2ccc(NS(=O)(=O)c3c(C)noc3C)cc2CC(=O)N([C@H](C)CO)C[C@H]1C` it is “inactive”.
For the compound `CN1C(=O)c2cc(NS(=O)(=O)c3ccc(F)cc3)ccc2OC[C@H]2O[C@H](CC(=O)NCC(F)(F)F)CC[C@H]21`, the growth inhibition call was “inactive”.
For `COC(=O)[C@H](Cc1ccc(-n2cc(C(=O)NO)nn2)cc1)N1C[C@](C)(OC)O[C@@H](Cc2ccccc2)[C@H]1/C=C/C1CC1` the value was “inactive”; for `CN(C)CCOC(=O)COc1ccc(Cl)cc1.Cl`, “inactive”.
